We go through 40 compounds from PubChem BioAssay.

The inhibition is the drop in the measured response relative to a control, in per cent.

Active and inactive are the calls of the source. The rule behind the calls is not given here.

The target in the assay is Pantothenate synthetase (Mycobacterium tuberculosis (strain ATCC 25618 / H37Rv)) (UniProt P9WIL5). The experiment in a line: Recombinant Mtb pantothenate synthetase (PanC) inhibitors, coupled enzyme, confirmatory (AID 375).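 Note: 0% = full reaction with vehicle and 100% = no enzyme background.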 The following applies: coupled enzyme assay; at 10 µM, hits give high values.
Chain of Pantothenate synthetase (Mycobacterium tuberculosis (strain ATCC 25618 / H37Rv)) (P9WIL5 whole entry, looked up): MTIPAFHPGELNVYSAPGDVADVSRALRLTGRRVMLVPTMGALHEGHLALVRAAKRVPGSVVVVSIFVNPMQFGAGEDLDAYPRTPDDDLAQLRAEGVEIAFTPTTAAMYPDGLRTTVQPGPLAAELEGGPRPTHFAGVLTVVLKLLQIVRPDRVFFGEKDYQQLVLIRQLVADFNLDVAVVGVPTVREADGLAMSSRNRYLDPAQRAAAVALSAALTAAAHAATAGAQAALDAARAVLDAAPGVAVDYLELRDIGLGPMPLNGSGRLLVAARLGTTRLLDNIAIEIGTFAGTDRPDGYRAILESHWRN
Regarding `COCCOC(=O)c1[nH]c2c(c1C)C(=O)CC(c1ccc(N(C)C)cc1)C2` (stereo not given), the inhibition is 0% (inactive).

On to `Cc1cc(C)c(NC(=O)C2CSCCS2)c(C)c1` (stereo not given), for which the inhibition was 0% (inactive).

`O=C(NC1CCCCC1)N(Cc1ccc(F)cc1)Cc1nc2ccccc2c(=O)[nH]1`: the inhibition was 9% (inactive).

Take `CCN(CC)c1ncc(C)c(=O)[nH]1`: the inhibition was 1% (inactive).

With `CCOC(=O)c1cnn(-c2cc(C)nc3c(-c4ccccc4)c(C)nn23)c1N`, the inhibition is 6% (inactive).

Turning to `COC(=O)c1c(-c2cccs2)csc1NC(=O)CN1CCOCC1`, the inhibition is 0% (inactive).

Turning to `O=C(NC1CCS(=O)(=O)C1)N1CCCCC1` (stereo not given), the inhibition is 7% (inactive).

For the compound `CCc1nnc(NC(=O)CN2CCN(c3ccccc3OC)CC2)s1`, the inhibition is 4% (inactive).

With `Cn1cnc(S(=O)(=O)Nc2ccc(C(F)(F)F)cc2)c1`, the inhibition was 0% (inactive).

`Cc1cc(=O)n(CC(C)C)c(O)c1C#N`: the inhibition is 0% (inactive).

For the compound `O=C1N(c2ccccc2)C2CS(=O)(=O)CC2N1c1ccc(Br)cc1` (stereo not given), the inhibition is 0% (inactive).

In the case of `COc1ccc(CNS(=O)(=O)c2ccc3oc(C(=O)O)c(C)c3c2)cc1`, the inhibition is 0% (inactive).

Consider `CC(C)CC1NC2(C(=O)N(C)c3ccccc32)C2C(=O)N(C(C)C)C(=O)C12` (stereo not given), for which the inhibition was 0% (inactive).

In the case of `O=C(Cc1c(F)cccc1Cl)Nc1ccncc1`, the inhibition was 6% (inactive).

Regarding `CC(=O)C1=C(O)C(=O)N(Cc2ccco2)C1c1ccc2c(c1)OCO2` (stereo not given), the inhibition was 3% (inactive).

On to `CCOC(=O)c1ccc(NS(=O)(=O)c2ccc3c(c2)CCCN3C(C)=O)cc1`, for which the inhibition is 0% (inactive).

With `CC(C)(C)SCCNC(=O)CSc1ccccc1`, the inhibition was 7% (inactive).

For the compound `CCN1CCCC1CNCc1ccc(Cl)cc1Cl` (stereo not given), the inhibition was 0% (inactive).

As to `CCC(=O)N1CCc2cc(Br)cc(S(=O)(=O)N3CCCCCC3)c21`, the inhibition was 0% (inactive).

For `Nc1ccc(-c2ccc(N)cc2C(F)(F)F)c(C(F)(F)F)c1`, the inhibition is 0% (inactive).

Regarding `Cc1ccc(-c2cc(C(F)F)nc(NCc3cccnc3)n2)cc1`, the inhibition is 0% (inactive).

Consider `OC1C=CSc2nc3ccccc3n21` (stereo not given), for which the inhibition is 0% (inactive).

Take `CC(C)=CC(=O)N1CCCc2ccccc21`: the inhibition was 13% (inactive).

As for `N#Cc1c(NC(=O)CSc2nnnn2C2CCCC2)sc2c1CCCC2`, the inhibition was 7% (inactive).

As for `CCc1ccccc1NC(=O)c1ccoc1C`, the inhibition is 0% (inactive).

On to `COC(=O)c1[nH]c2ccc(C)cc2c1NC(=O)CN1CCN(C(=O)c2ccccc2)CC1`, for which the inhibition was 4% (inactive).

With `CCCc1nc(N2CCOCC2)c(C#N)c2c1CCCC2`, the inhibition is 4% (inactive).

Turning to `Cc1ccccc1N(CC(=O)NCC1CCCO1)C(=O)C1(C)CC(=O)N=C2C=CC=CN21` (stereo not given), the inhibition is 0% (inactive).

For the compound `FC(F)(F)COc1nc(N2CCCCC2)nc(N2CCNCC2)n1`, the inhibition was 4% (inactive).

As for `CCOC(=O)c1ccc(NC2OC(=O)c3ccccc32)cc1` (stereo not given), the inhibition is 4% (inactive).

Take `c1ccc(-c2csc(N3CCCCCC3)n2)cc1`: the inhibition was 4% (inactive).

As for `CCOc1ccccc1N1CCN(C(=O)c2ccncc2)CC1`, the inhibition was 0% (inactive).

As to `Clc1ccccc1OCCCCn1ccnc1`, the inhibition is 0% (inactive).

As for `Cc1cccc2cc(COC(=O)C(C)(C)C)c(=O)[nH]c12`, the inhibition was 0% (inactive).

As to `COc1ccccc1OCCOc1ccccc1/C=N/n1cnnc1`, the inhibition is 6% (inactive).

In the case of `C=CCn1c(SCC(=O)NC23CC4CC(CC(C4)C2)C3)nc(O)cc1=O`, the inhibition was 0% (inactive).

For `O=C(c1cccc(Cl)c1)N1CCN(Cc2ccncc2)CC1`, the inhibition is 0% (inactive).

Consider `Cc1[nH]c2ccccc2c(=O)c1CN1CCCCC1`, for which the inhibition is 0% (inactive).

As to `c1coc(CN(Cc2cccs2)Cc2nnnn2C2CCCCC2)c1`, the inhibition is 0% (inactive).

On to `COc1cccc(NC(=O)COC(=O)c2cccnc2)c1`, for which the inhibition is 0% (inactive).
